Among the data in PubChem BioAssay (NCI) are growth values, retold here.

The panel holds about 83,000 compounds, 20% with a hit somewhere; the sample as a whole holds those more often.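 How to read the values: 0–100, growth inhibition (40 = 60% inhibited); 0, no net growth; -100 to 0, cell death (-40 = 40% of starting cells died; -100 = all dead).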 A number with no mark means an inactive call. Active and inactive are the calls of the source. Rule for the calls: active = growth percent below 10; inactive = the rest.

Common to all, as to experiment: NCI-60 one-dose screen, 48 h (100 = growth as untreated, 0 = no growth, -100 = all killed)
Common to all, as to conditions: 10 µM unless noted

Assay [1] concerns NCI-H23 lung.
Assay [2] has as its system NCI-H226 lung.
The subject of assay [3] is NCI-H322M lung.
Assay [4] concerns HOP-62 NSCLC.
The subject of assay [5] is NCI-H460 lung.
For assay [6], the system named is HOP-92 NSCLC.
Assay [7] relates to NCI-H522 lung.
Assay [8] concerns A549/ATCC NSCLC.
In assay [9] the test system is 786-0 renal.
Assay [10] relates to COLO 205 colon.

Consider `O=[N+]([O-])c1ccc(S(=O)(=O)N2CCN(c3ccnc4cc(Cl)ccc34)CC2)c([N+](=O)[O-])c1`, for which the growth in assay [1] was 97.2%; in [2], 83.7%; in assay [3] it was 107%; in [4], 96.4%; in assay [5], 99.2%; in [6], 82.1%. For the same compound, the growth in assay [7] was 46.1%; in [8], 99.2%; in assay [9], 80.8%; in assay [10], 91.4%.
As for `CCC(=O)Nc1ccccc1C#C/C=C\C#Cc1ccccc1SC`, the growth in assay [1] was 79.9%; in assay [2], 76.4%; in assay [3] it was 101%; in assay [4], 66.5%; in assay [5] it was 28.6%; in assay [6], 48.1%. The growth in assay [7] is 84.4%; in assay [8], 62.4%; in [9], 87.7%; in assay [10] it was 66.2%.
As for `C=C1C(=O)O[C@H]2[C@H]1CC/C(COC(=O)NCc1cc(OC)cc(OC)c1)=C\CC[C@@]1(C)O[C@@H]21`, the growth was 20.8% in assay [1]; 13.2% in assay [2]; 73.4% in assay [3]; 44.9% in [4]; 34.9% in assay [5]; -21.6% (active) in [6]. Besides, the growth in [7] is -52.7% (active); in assay [8], 51.2%; in assay [9], -37.7% (active); in assay [10] it was -64.9% (active).
Take `CCSc1nnc(Nc2ccc(C(C)C)cc2)s1`: the growth is 79.3% in assay [1]; 75% in assay [2]; 97.6% in assay [3]; 91.5% in [4]; 97.5% in assay [5]; 92.7% in assay [6]. The growth is 87.2% in assay [7], 86.5% in [8], 86% in assay [9] and 86.9% in [10].
Take `C#CCN1C(=O)/C(=c2\sc3n(c2=O)C2C(NN=3)N(CC)C(=O)N2CC)c2ccccc21` (stereo not given): the growth in assay [1] is 18.5%; in assay [2], 98%; in assay [3], 44.3%; in assay [4], -4.91% (active); in assay [5], 5.2% (active); in assay [6], 58.1%. Moreover, the growth in assay [7] was 25%; in assay [8], 23.3%; in assay [9], 12%; in assay [10] it was -12.2% (active).
As to `COc1ccc(N=C2NN=C(c3ccc(F)cc3)CS2)cc1OC`, the growth in assay [1] is 104%; in assay [2] it was 78.5%; in assay [3], 96.4%; in [4] it was 96.3%; in [5], 107%; in assay [6], 72.8%. The growth in assay [7] was 89%; in assay [8], 92.4%; in assay [9], 88%; in assay [10] it was 98.7%.
For the compound `CCCCCCCCCCCCNC(=S)N/N=C/c1ccc(Cl)c(Cl)c1`, the growth in assay [1] is 109%; in [2], 106%; in assay [3] it was 112%; in assay [4], 105%; in assay [5] it was 112%; in assay [6], 122%. For the same compound, the growth in [7] was 65.7%; in assay [8], 103%; in [9], 106%; in [10], 106%.
Regarding `CCN1C(=S)N(CC)C2Nn3c(s/c(=C4\C(=O)N(C)c5ccccc54)c3=O)=NC21` (stereo not given), the growth was 44.9% in assay [1]; 88.6% in assay [2]; 73.1% in assay [3]; 52.3% in assay [4]; 29% in assay [5]; 76.1% in [6]. Moreover, the growth is 32.3% in assay [7], 50.3% in [8], 56.2% in [9] and 30.8% in [10].
For `Oc1ccc(Cl)cc1-c1cc(-c2ccc(Cl)cc2)n[nH]1`, the growth in assay [1] was 49.8%; in assay [2] it was 64.4%; in [3] it was 55.5%; in [4], 55.9%; in assay [5], 40.4%; in assay [6], 42.9%. For the same compound, the growth in assay [7] was 47.5%; in [8], 49.3%; in [9], 84.6%; in [10], 73.7%.
Turning to `NC(=O)c1c(NC(=O)c2ccc(OCC3CCCO3)cc2)sc2c1CCCC2` (stereo not given), the growth in [1] is 100%; in [2], 83.8%; in [3], 99.8%; in [4], 108%; in assay [5] it was 106%; in assay [6] it was 66.9%. The growth was 87.3% in assay [7], 35.5% in [8], 95.5% in [9] and 111% in [10].
On to `O=C(/C=C/CN1CCOCC1)Nc1cc2c(Nc3cccc(Cl)c3F)ncnc2cc1OCCOC(F)F`, for which the growth is 85.4% in assay [1]; 80.1% in assay [2]; 4.9% (active) in [3]; 70.5% in assay [4]; 93% in [5]; 18.9% in assay [6]. The growth in assay [7] is 6.03% (active); in assay [8], 52.7%; in [9], 53.4%; in assay [10] it was 95.1%.
Consider `O=C(NNC(=S)Nc1ccccc1)c1ccccn1`, for which the growth in assay [1] is 73.1%; in assay [2], 43.4%; in [3], 23.3%; in [4], 37.9%; in assay [5] it was 21.2%; in assay [6], 16.7%. The growth in assay [7] is 69%; in assay [8], 24.3%; in assay [9], 22.6%; in assay [10], 22.5%.
For `Cc1cc(-c2ccccc2)c(C)n1Cc1ccc(Cl)cc1`, the growth in [1] was 65.8%; in assay [2] it was 71.3%; in assay [3], 68.1%; in assay [4] it was 55.4%; in assay [5] it was 20.8%; in [6], 54.2%. In addition, the growth in [7] is 37.5%; in [8] it was 33.7%; in assay [9], 47.8%; in assay [10], 38.2%.
